Screening results deposited in PubChem by several laboratories.
Compounds with a hit are over-represented: about 1.7% of the library has one in this group of screens.
PfHsp40 rescue: restores yeast growth despite PfHsp40 toxicity; S. cerevisiae expressing PfHsp40, growth rescue, ATP luminescence; growth rescue, % at 12.5 µM; 0.68% of 340,000 active; AID 504582; in the data active = growth rescue above about 28%, passing the limit was not always enough;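 also: yeast W303a lacking pdr1 and pdr3 grown in galactose medium; growth measured after three days at 30 °C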
Yp Topo-I inh: blocks Yersinia pestis topoisomerase I activity; activity, % at 10 µM; Y. pestis Topo-I cleavage product accumulation, plate reader; 0.064% of 360,000 active; in the data active = activity above about 50%, passing the limit was not always enough
PrPC surface inh: cell surface PrPC inhibition, primary TR-FRET screen; P04156; TR-FRET read-out; inhibition, % at 13.8 µM; 0.43% of 370,000 active; AID 720596; in the data active = inhibition above about 24%; also: 0% = median of the test wells and 100% = reference compound wells
SSB-PriA inh: K. pneumoniae PriA-SSBct interaction inhibition. AlphaScreen SSBct-PriA binding, biotinylated peptide. inhibition, % at 33 µM. 0.6% of 430,000 active. AID 1272365; in the data active = inhibition mostly above about 37%, no sharp cut-off; inactive = mostly below about 20%;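 also: plate controls were negative control peptide for no effect and reference peptide for full effect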
PrP 5UTR inh: suppresses PrP 5' UTR mRNA reporter expression. cell-based PrP 5' UTR mRNA reporter, plate reader. inhibition, % (no concentration beside the values). 0.35% of 340,000 active. AID 488862; in the data active = inhibition above about 52%; also: 0 = median of the neutral control wells
BJeLR viability: kills HRASV12-expressing BJeLR cells | inhibition, % (concentration not given with the values) | 0.17% of 300,000 active | BJeLR (HRASV12) viability, CellTiter-Glo ATP luminescence, 48 h; in the data active = inhibition above about 50%
An asterisk follows results filed as active; ! = not active in a repeat.

Screening Cn1nc(CNS(=O)(=O)c2ccccc2F)cc1-c1ccncc1 returned SSB-PriA inh 0.0.
`CCOc1ccc(NC(=O)Cc2ccccc2)c([N+](=O)[O-])c1` gave PfHsp40 rescue 0.0, Yp Topo-I inh -6.1, PrPC surface inh -17.3, SSB-PriA inh 42.9*, PrP 5UTR inh -20.4 and BJeLR viability -9.8.
`CCCCOCCCn1c(NS(=O)(=O)c2ccc(Cl)cc2)c(S(=O)(=O)c2ccc(C)cc2)c2nc3ccccc3nc21` gave SSB-PriA inh 55.8*.
Screening Cc1ccc(NC(=O)CSc2ccc(-c3sc(-c4cccnc4)nc3C)nn2)cc1F returned SSB-PriA inh -9.0.
For O=C(NN=C1CCC(=NNC(=O)c2ccccn2)CC1)c1ccccn1 the results were PfHsp40 rescue 0.9, Yp Topo-I inh -9.8, PrPC surface inh -6.2, SSB-PriA inh 85.4* and PrP 5UTR inh -9.4.
COCCN1CC(=O)N(c2cccc(C)c2C)C(c2ccc(Cl)cc2)C1=O (stereo not drawn) was read as PfHsp40 rescue -0.1, Yp Topo-I inh -0.2, PrPC surface inh 2.1, SSB-PriA inh -22.4, PrP 5UTR inh -13.4 and BJeLR viability -1.9.
Cc1cc(OC2CCN(C(=O)c3ccc4nccc(C)c4c3)CC2)cc(=O)o1 was read as SSB-PriA inh -4.0.
For COc1ccccc1-c1sc2cc3c(cc2c1-c1ccc(OCCN2CCCCC2)cc1)OCO3 the results were PfHsp40 rescue 43.3*, Yp Topo-I inh -4.7, PrPC surface inh 4.5, SSB-PriA inh 13.8 and PrP 5UTR inh -23.2.
Screening CC(C)c1onc(C(=O)N2CCN(C(c3ccccc3)c3ccccc3)CC2)c1[N+](=O)[O-] returned PfHsp40 rescue 1.7, Yp Topo-I inh 3.6, PrPC surface inh 1.5, SSB-PriA inh -5.1, PrP 5UTR inh -1.8 and BJeLR viability 91.0*.
For CCOC(=O)C1C(c2ccc(C)o2)NC(=O)NC1(O)C(F)(F)F (stereo not drawn) the results were PfHsp40 rescue -0.1, Yp Topo-I inh -1.7, PrPC surface inh 0.0, SSB-PriA inh 43.0*!, PrP 5UTR inh 2.2 and BJeLR viability 8.2.
CCOc1cc([N+](=O)[O-])cc(/C=N/NC(=O)c2c(-c3ccccc3)noc2C)c1O was read as PfHsp40 rescue 260.7*, Yp Topo-I inh -6.4, PrP 5UTR inh -13.6 and BJeLR viability 3.1.
Screening O=C(Nc1ccc(OC(F)(F)F)cc1)Nc1cc(N2CCCCC2)ncn1 returned SSB-PriA inh 3.0.
O=C(Nc1ccncc1)C1CN(S(=O)(=O)C2CC2)C1 was read as SSB-PriA inh -6.0.
For O=[N+]([O-])c1ccc(O)c(/C=N/NC(=S)Nc2ccc(Cl)cc2Cl)c1 the results were PfHsp40 rescue -0.5, Yp Topo-I inh -18.2, PrPC surface inh 1.5, PrP 5UTR inh 0.0 and BJeLR viability -13.3.
CCOc1ncccc1C(=O)Nc1ccc2c(c1)CCCN2S(=O)(=O)CC was read as SSB-PriA inh 38.0*.
For Cc1nc2c(sc3cccc(F)c32)c(=O)n1CC(=O)Nc1ccc(F)c(Cl)c1 the results were SSB-PriA inh -6.0.
S=C1Nc2ccccc2CS1 was read as Yp Topo-I inh -7.5 and PrPC surface inh 0.6.
For COc1ccc(N=Nc2cc(C)ccc2O)cc1 the results were PfHsp40 rescue 0.0, Yp Topo-I inh 7.8, PrPC surface inh -8.1, SSB-PriA inh 76.7*, PrP 5UTR inh -37.3 and BJeLR viability 0.9.
For O=Cc1ccc(Sc2cccc3cccnc23)o1 the results were SSB-PriA inh 104.0*.
`COc1ccccc1NC(=O)CSc1ccc(-c2ccccn2)nn1` gave PfHsp40 rescue -1.5, Yp Topo-I inh 11.8, PrPC surface inh 8.8, SSB-PriA inh 88.6*!, PrP 5UTR inh -17.2 and BJeLR viability -10.1.
COc1ccc(C2NCCc3c2[nH]c2ccccc32)cc1COc1ccc(F)cc1 (stereo not drawn) was read as PfHsp40 rescue 0.2, Yp Topo-I inh -4.7, PrPC surface inh -9.0, SSB-PriA inh 25.1, PrP 5UTR inh -3.6 and BJeLR viability -4.3.
For Cc1cccc(C2CC(c3ccccc3)Nc3nc(N)nn32)c1 (stereo not drawn) the results were PfHsp40 rescue 48.2*, Yp Topo-I inh 11.3, PrPC surface inh 4.2, SSB-PriA inh 3.9, PrP 5UTR inh -22.8 and BJeLR viability -6.0.
For O=c1oc(-c2ccccc2)cc(Cl)c1Cl the results were PfHsp40 rescue 556.2*, Yp Topo-I inh 4.9, PrPC surface inh -2.6, SSB-PriA inh -11.9, PrP 5UTR inh -27.5 and BJeLR viability 22.7.
For O=C(C1CC1)N1CCS[C@H]1c1ccc(C(F)(F)F)cc1 the results were SSB-PriA inh -2.0.
CCOCCCNC(=O)c1cc2c(s1)-c1ccccc1SC2 was read as PfHsp40 rescue 1.1, Yp Topo-I inh -1.0, PrPC surface inh 1.7, SSB-PriA inh -7.3, PrP 5UTR inh -19.3 and BJeLR viability 5.4.
Screening O=C(NC(C(=O)N/N=C/c1cc([N+](=O)[O-])ccc1O)c1n[nH]c(=O)c2ccccc12)c1ccccc1 (stereo not drawn) returned PfHsp40 rescue 81.9*, Yp Topo-I inh -0.7, PrPC surface inh -13.3, PrP 5UTR inh -10.8 and BJeLR viability 2.9.
Screening O=C(Cn1c(=O)oc2ccccc21)N(CCn1cccn1)c1nc2c(C(F)(F)F)cccc2s1 returned SSB-PriA inh -10.0.
`COc1ccc(CNC(=O)Nc2cnc3ccnn3c2)cc1` gave SSB-PriA inh 5.0.
`COc1cc2sc(-c3ccccc3OC)c(-c3ccc(OCCN4CCCCC4)cc3)c2cc1OC` gave PfHsp40 rescue -2.6, Yp Topo-I inh -7.5, PrPC surface inh -15.2, SSB-PriA inh 46.5* and PrP 5UTR inh -10.3.
`CCCc1ccc(-c2cc(C(=O)NN3CCOCC3)c3ccccc3n2)cc1` gave PfHsp40 rescue 0.3, Yp Topo-I inh 14.9, PrPC surface inh 15.2, SSB-PriA inh -31.8, PrP 5UTR inh -27.6 and BJeLR viability -1.5.
For O=C1CC(N2CCN(c3ccc(O)cc3)CC2)C(=O)N1c1ccc2c(c1)OCO2 (stereo not drawn) the results were PfHsp40 rescue -0.1, Yp Topo-I inh -8.9, PrPC surface inh -4.9, SSB-PriA inh 9.6, PrP 5UTR inh -19.5 and BJeLR viability 1.2.
CC(=O)c1c(C)[nH]c(C(=O)NC2CCSc3ccccc32)c1C (stereo not drawn) was read as PfHsp40 rescue 0.3, Yp Topo-I inh 8.4, PrPC surface inh 3.4, SSB-PriA inh 44.9*, PrP 5UTR inh 2.1 and BJeLR viability -2.1.
For Nn1c(SC/C=C/c2ccccc2)nnc1-c1ccccn1 the results were PfHsp40 rescue 0.3, Yp Topo-I inh 16.8, PrPC surface inh 2.4, SSB-PriA inh 90.4*, PrP 5UTR inh -33.1 and BJeLR viability 2.4.
For O=C(Oc1ccccc1)c1ccc(Br)cc1 the results were SSB-PriA inh -5.0.
CN(C)c1cc2c3ccccc3n(C)c2cc1N was read as PfHsp40 rescue -0.7, Yp Topo-I inh -9.7, PrPC surface inh -4.2, SSB-PriA inh 66.2* and PrP 5UTR inh 8.1.
CNC(=O)/C(=C/c1ccc(OCCOc2ccccc2OC)cc1)NC(=O)c1ccc(OC)cc1 was read as SSB-PriA inh -16.0.
